TGFb inhibitor: TGF-b pathway inhibition; HepG2 CAGA-GFP TGF-b/SMAD3 reporter, GFP fluorescence, 18 h; TGF-beta stimulated, 500 pg/mL final; Potency, µM (highest dose often 46.1 µM), inactives show at the top dose activity, negative = inhibition, most hits filed as inhibitors; 410,000 tested, 1.2% active; AID 588855; further: on the % scale 0 is the no-effect control and ±100 the full control effect; nearly all actives have a fitted effect of over 65% in size
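HEPG2 CAGA-GFP, 1000 cells/well; 2 h settle, 37 C; cpd via pin tool; TGF-b 500 pg/mL final; 18 h, 37 C; GFP imaging ex488/em500-530; %Activity normalised to -TGF-b and +DMSO controls; CRC fit, curve class.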
HepG2 tox: counter-screen for TGF-b inhibitors: cytotoxicity in HepG2 cells | Potency, µM (top dose mostly 46.1 µM), for the others: top-dose activity change, negative = cytotoxicity, most hits filed as cytotoxic | 410,000 tested, 0.76% active | HepG2 CAGA-GFP viability, ATP luminescence, 18 h | AID 588856
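CellTiter-Glo luminescence gave cytotoxicity after 18 hours at 37 degrees C. The cells were HepG2 CAGA-GFP in 1% FBS DMEM, stimulated with 500 pg/mL TGF-beta after compound addition. %Activity was normalised to no-cell wells (complete cell-killing) and DMSO (no toxicity), and curves were fitted and classified.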
A549 tox: A549 cytotoxicity, counter-screen for Nrf2 inhibitors. 390,000 tested, 0.16% active. Potency, µM (doses to about 46 µM), inactives show at the top dose activity change, negative = cytotoxicity, usual class: inhibitors. A549 ARE-Fluc cells, CellTiter-Fluor viability, 18-24 h. AID 504648; further: on the % scale 0 is the no-effect control and ±100 the full control effect
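A549 ARE-Fluc cells in 5% FBS OPTI-MEM, 5000 cells/well, rested 2 h then exposed to compounds in concentration-response for 18-24 h at 37 °C. Viability by CellTiter-Fluor fluorescence (Ex 405/Em 525) after 30 min; luciferase luminescence (BugLite, 15 min, RT) read afterwards.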
Nrf2 inh: inhibitors of Nrf2 signaling. Potency, µM (highest dose often 46 µM), for inactives: top-dose activity change, negative = inhibition, usual class: inhibitors. 360,000 tested, 2.1% active. A549 ARE-Fluc reporter, luciferase luminescence, 18-24 h; further: on the % scale 0 is the no-effect control and ±100 the full control effect; nearly all actives have a fitted effect of over 60% in size
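A549 ARE_Fluc cells, 5000/well, 5% FBS OPTI-MEM; compounds in dose-response, 18-24 h at 37 °C/5% CO2; CellTiter-Fluor viability read (Ex 405/Em 525), then BugLite luciferase luminescence = Nrf2 activity.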
Nrf2 ARE act: activates Nrf2 signaling; AREc32 ARE-luciferase reporter (MCF7-derived line), luminescence, 24 h; 410,000 tested, 0.31% active; Potency, µM (series often up to 46.1 µM), for the others: at the highest dose activation, usual class: activators; AID 624171; further: % of control where 0% means no effect; nearly all actives have a fitted effect of over 65% in size
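AREc32 cells carrying an ARE-driven firefly luciferase reporter were seeded at 1000 cells/well in OPTI-MEM with 5% FBS, then exposed to compound for 24 hr at 37 deg C. Luminescence was read with Steady-Glo after 30 min at RT.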
* = called active by the depositor; [ ] = remark or other dose. An excerpt weighted towards active compounds, which were near 3.6% of everything screened. The call rests on the fitted dose curve; in most records, active means well fitted curve in the direction sought with a large enough effect; inconclusive means small, poorly fitted or top-dose-only effect, or another doubt; inactive means no such curve, though single readings can be large; an effect the other way counts as inactive or inconclusive. Potency means the concentration at half of the fitted maximal effect.

How did COC(=O)c1ccccc1NC(=O)Oc1ccc(C(C)C)cc1 do in these assays?
TGFb inhibitor: -24.0%; HepG2 tox: -40.1%; A549 tox: -7.4%; Nrf2 inh: 7.3%; Nrf2 ARE act: -0.4%

What do the screens show for `Cc1cc(NC(=O)c2cc3nc(C4CC4)cc(C(F)(F)F)n3n2)no1`?
TGFb inhibitor: 29.2%; HepG2 tox: -0.1%; A549 tox: -1.4%; Nrf2 inh: -9.4%; Nrf2 ARE act: 0.5%

Results for CN(C)CCCNC(=O)C[C@H]1C[C@H](C(=O)N2CCCCC2)[C@@]2(CCc3ccccc3)c3[nH]c4cc(-c5ccco5)ccc4c3CCN2C1=O ?
TGFb inhibitor: inconclusive; HepG2 tox: 14.1µM*; A549 tox: -7.7%; Nrf2 inh: 1.5%; Nrf2 ARE act: -3.0%

How did O=C(Nc1ccc(S(=O)(=O)N2CCCCC2)cc1)c1ccc(CN2CCc3ccccc3C2)cc1 do in these assays?
TGFb inhibitor: 3.9%; HepG2 tox: 0.1%; A549 tox: -19.0%; Nrf2 inh: 0.326µM*; Nrf2 ARE act: 0.4%

How did CC(C)(C)OC(=O)CNC(=O)c1[nH]cnc1C(=O)NCCCCCNC(=O)OC(C)(C)C do in these assays?
TGFb inhibitor: -24.5%; HepG2 tox: -18.4%; A549 tox: -14.1%; Nrf2 inh: 25.9µM*; Nrf2 ARE act: -0.6%

What do the screens show for `COC(=O)Cn1cnc2c(C#N)c3n(c2c1=O)CCCC3`?
TGFb inhibitor: 11.5%; HepG2 tox: 0.4%; A549 tox: -0.3%; Nrf2 inh: 11.2%; Nrf2 ARE act: 2.4%

What do the screens show for `O=C(Nc1ccc(Cl)cc1)Nc1ccc(N2CCOCC2)cc1`?
TGFb inhibitor: -1.0%; HepG2 tox: 17.6%; A549 tox: -1.3%; Nrf2 inh: -12.8%; Nrf2 ARE act: 0.7%

How did NC(=O)c1ccsc1NC(=O)CS(=O)(=O)c1ccccc1 do in these assays?
TGFb inhibitor: 0.0%; HepG2 tox: -2.2%; A549 tox: 0.0%; Nrf2 inh: 7.0%; Nrf2 ARE act: 0.4%

How did Cc1ccc(Cl)cc1N1CCN(C(=O)c2cc(S(=O)(=O)N3CCC(C)CC3)cn2C)CC1 do in these assays?
TGFb inhibitor: 7.08µM*; HepG2 tox: -19.2%; A549 tox: -1.2%; Nrf2 ARE act: 4.0%

What do the screens show for `O=C(COc1cccc(NC(=O)c2cccc([N+](=O)[O-])c2)c1)c1ccc(Br)cc1`?
TGFb inhibitor: inconclusive; HepG2 tox: -22.5%; A549 tox: inconclusive; Nrf2 inh: 20.6µM*; Nrf2 ARE act: 0.3%

How did O=C(COc1cccnc1[N+](=O)[O-])Nc1c(Cl)cccc1Cl do in these assays?
TGFb inhibitor: 6.2%; HepG2 tox: 7.5%; A549 tox: 3.0%; Nrf2 inh: -28.9%; Nrf2 ARE act: 1.0%

How did CCN(CC)/C(Sc1ccccc1)=C(\C(Cl)=C(Cl)Cl)[N+](=O)[O-] do in these assays?
TGFb inhibitor: -2.2%; HepG2 tox: -12.3%; A549 tox: -0.6%; Nrf2 inh: -3.4%; Nrf2 ARE act: 4.5%

Results for CCCCN1CC[C@H]2C=CC[C@@H](C(=O)N3CCN(c4ccccc4)CC3)[C@H]2C1=O ?
TGFb inhibitor: inconclusive; HepG2 tox: -6.9%; A549 tox: -2.6%; Nrf2 inh: 0.2%; Nrf2 ARE act: -0.7%

How did CC1=C(C(=O)Nc2ccccc2)C(c2ccc(C)cc2)N=C(Nc2nc3ccccc3o2)N1 (configuration not stated) do in these assays?
TGFb inhibitor: inconclusive; HepG2 tox: 11.2µM*; A549 tox: -14.3%[1.84 µM]; Nrf2 inh: inconclusive; Nrf2 ARE act: 6.6%

Results for Cc1csc(=O)n1CCC(=O)OCC(=O)Nc1cc([N+](=O)[O-])ccc1Cl ?
TGFb inhibitor: -9.5%; HepG2 tox: 13.8%; A549 tox: 2.5%; Nrf2 inh: 16.0%; Nrf2 ARE act: 0.2%

What do the screens show for `Nc1nnc(CC(=O)N/N=C/c2cc([N+](=O)[O-])cc(Br)c2O)s1`?
TGFb inhibitor: 6.7%; HepG2 tox: 9.5%; A549 tox: -20.8%; Nrf2 inh: -3.3%; Nrf2 ARE act: -1.0%

How did COc1ccc(/C=C/c2cc(C(=O)O)c3ccccc3n2)cc1 do in these assays?
TGFb inhibitor: 4.7%; HepG2 tox: -20.3%; A549 tox: -0.5%; Nrf2 inh: 6.51µM*; Nrf2 ARE act: -2.0%

What do the screens show for `O=C(OCCOc1ccc(Br)cc1)c1cnccn1`?
TGFb inhibitor: 5.5%; HepG2 tox: -3.8%; A549 tox: -3.1%; Nrf2 inh: -1.3%; Nrf2 ARE act: -0.4%

How did Cc1ccc(Cl)cc1NC(=O)CC(O)(C(F)(F)F)C(F)(F)F do in these assays?
TGFb inhibitor: 12.6µM*; HepG2 tox: -36.5%; A549 tox: inconclusive; Nrf2 inh: inconclusive; Nrf2 ARE act: 3.7%

How did CC(C)(C)CC(C)(C)N=C1Nc2ccc(Cl)cc2NC12C[C@H]1CCC(=O)N3CC[C@@H](C2)[C@@H]13 (some centres not stated) do in these assays?
TGFb inhibitor: inconclusive; HepG2 tox: 10µM*

How did Cc1ccc(Oc2ncccc2NC(=O)CC2(CC(=O)O)CCCC2)c2c1CCC2 do in these assays?
TGFb inhibitor: -2.6%; HepG2 tox: 16.2%; A549 tox: 0.5%; Nrf2 inh: -2.8%; Nrf2 ARE act: -0.1%

How did COc1ccc(C(=O)N2CCOC2CNC(=O)C(=O)NCCc2ccccc2OC)cc1 (configuration not stated) do in these assays?
TGFb inhibitor: 14.1%; HepG2 tox: 23.0%; A549 tox: -0.9%; Nrf2 inh: 4.7%; Nrf2 ARE act: 0.0%

Results for Cc1cccc(NC(=O)c2sc(NC(=O)COc3ccccc3)c(C#N)c2C)c1C ?
TGFb inhibitor: 0.0%; HepG2 tox: 20.0%; A549 tox: 0.9%; Nrf2 inh: -2.5%; Nrf2 ARE act: 0.4%

What do the screens show for `CCN(CC)S(=O)(=O)c1cccc(C(=O)N/N=C(\C)c2ccc(O)cc2O)c1`?
TGFb inhibitor: 20.8%; HepG2 tox: -29.5%; A549 tox: inconclusive; Nrf2 inh: 10.3µM*; Nrf2 ARE act: -0.6%

Results for Cc1ccccc1CC1C(=O)Nc2ccc(Br)cc21 (configuration not stated) ?
HepG2 tox: -40.5%; A549 tox: 3.7%; Nrf2 inh: -0.7%; Nrf2 ARE act: 7.8%

How did COc1ccc(CNC(=O)Nc2nc(C(N)Cc3ccc(F)cc3)cs2)cc1 (configuration not stated) do in these assays?
TGFb inhibitor: inconclusive; HepG2 tox: -96.1%; Nrf2 ARE act: 3.4%

Results for Cc1ccc(S(=O)(=O)Nc2ccc(-c3csc(-c4ccccc4)n3)cc2)cc1 ?
TGFb inhibitor: inconclusive; HepG2 tox: 12.6µM*; A549 tox: -12.2%; Nrf2 inh: -4.5%; Nrf2 ARE act: 0.2%

Results for CN(C(=O)COC(=O)c1ccccc1Nc1ccccc1)c1c(N)n(Cc2ccccc2)c(=O)[nH]c1=O ?
TGFb inhibitor: inconclusive; HepG2 tox: 14.4%; A549 tox: -21.2%; Nrf2 inh: inconclusive; Nrf2 ARE act: 0.5%

What do the screens show for `CC(C)(C)c1nc2cc(Cl)c([N+](=O)[O-])cc2o1`?
TGFb inhibitor: 7.08µM*; HepG2 tox: -19.6%; A549 tox: -0.8%; Nrf2 inh: 3.1%; Nrf2 ARE act: 4.6%

How did O=C1NC(Cc2ccc(O)cc2)c2nc3cc(F)ccc3c(=O)n2-c2cc3ccccc3cc21 (configuration not stated) do in these assays?
TGFb inhibitor: 20µM*; HepG2 tox: -21.4%; Nrf2 ARE act: -4.4%

What do the screens show for `CCn1c(CN2CCC(C)CC2)nc2cc(NC(=O)COc3ccc(Cl)c(C)c3)ccc21`?
TGFb inhibitor: 3.98µM*; HepG2 tox: -37.4%; A549 tox: inconclusive; Nrf2 inh: 14.6µM*; Nrf2 ARE act: 1.1%
